According to the supplement of paper PMC10849652:
Targets with a hit are over-represented here; the source holds about 8,800 in all. About 0.5% of all pairs of compound and target were hits. A number with no mark means an inactive call.

Columns and labels:
Test in all cases: log2 fold change, soluble protein after heating vs DMSO (PISA); higher = thermal stabilisation; K562 lysate, 10 uM; active = over 0.2 and 3.5 SD of the protein, either way, in both replicates (recomputed)
[1] = compound: C1=CC=C(C=C1)[C@H](COC2=CC3=C(C=C2)NC(=O)N3)NC(=O)C4=CC=CN(C4=O)CC5=CC(=C(C=C5)F)F
How it was run: (§1)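 Pellets of K562 cells were dounce-homogenised in PBS pH 7.4 with 1 mM MgCl2, and the crude extract was held at 1 mg/mL protein for a 30 min treatment with 10 μM compound. Aliquots were heated for 3 min over 48°C-58°C and pooled before NP-40 was added to 0.5% at 4°C. The supernatant from 21,000xg for 90 min was quantified by TMTpro 16plex LC-MS/MS with channel sums equalised. Values are reported from duplicates as log-two fold change in thermal stability relative to solvent controls.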

[2] = compound: CC1=C(SC2=C1C(=N[C@H](C3=NN=C(N32)C)CC(=O)N)C4=CC=C(C=C4)Cl)C
How it was run: as §1

[3] = compound: CC1=C2C(=CC=C1)N=C(N(C2=O)C3=CC=CC=C3C)CN4C=NC5=C(N=CN=C54)N
How it was run: as §1

[4] = compound: Cc1sc2c(c1C)C(c1ccc(Cl)cc1)=N[C@@H](CC(=O)OC(C)(C)C)c1nnc(C)n1-2
How it was run: as §1

[5] = compound: c1ccc([C@@H]2C[C@H]2NC2CCNCC2)cc1
How it was run: as §1

UniProt P27144, sequence (P27144 whole entry, looked up): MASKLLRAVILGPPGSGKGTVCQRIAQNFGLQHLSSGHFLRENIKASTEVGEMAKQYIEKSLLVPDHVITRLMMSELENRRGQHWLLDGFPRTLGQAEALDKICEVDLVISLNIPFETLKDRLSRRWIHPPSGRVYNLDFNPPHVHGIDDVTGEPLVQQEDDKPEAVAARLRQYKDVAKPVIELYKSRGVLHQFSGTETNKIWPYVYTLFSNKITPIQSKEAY
UniProt P04083, sequence (P04083 whole entry, looked up): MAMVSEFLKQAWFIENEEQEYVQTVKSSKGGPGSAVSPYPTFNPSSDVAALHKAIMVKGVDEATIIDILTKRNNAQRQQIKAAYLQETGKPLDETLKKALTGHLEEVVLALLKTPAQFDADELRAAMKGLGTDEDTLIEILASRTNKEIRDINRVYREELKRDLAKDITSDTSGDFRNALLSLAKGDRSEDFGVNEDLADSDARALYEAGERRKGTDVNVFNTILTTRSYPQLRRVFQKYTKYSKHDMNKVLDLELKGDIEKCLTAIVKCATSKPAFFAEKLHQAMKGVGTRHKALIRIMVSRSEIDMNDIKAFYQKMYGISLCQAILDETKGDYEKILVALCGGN
UniProt P42684, sequence (P42684 whole entry, looked up): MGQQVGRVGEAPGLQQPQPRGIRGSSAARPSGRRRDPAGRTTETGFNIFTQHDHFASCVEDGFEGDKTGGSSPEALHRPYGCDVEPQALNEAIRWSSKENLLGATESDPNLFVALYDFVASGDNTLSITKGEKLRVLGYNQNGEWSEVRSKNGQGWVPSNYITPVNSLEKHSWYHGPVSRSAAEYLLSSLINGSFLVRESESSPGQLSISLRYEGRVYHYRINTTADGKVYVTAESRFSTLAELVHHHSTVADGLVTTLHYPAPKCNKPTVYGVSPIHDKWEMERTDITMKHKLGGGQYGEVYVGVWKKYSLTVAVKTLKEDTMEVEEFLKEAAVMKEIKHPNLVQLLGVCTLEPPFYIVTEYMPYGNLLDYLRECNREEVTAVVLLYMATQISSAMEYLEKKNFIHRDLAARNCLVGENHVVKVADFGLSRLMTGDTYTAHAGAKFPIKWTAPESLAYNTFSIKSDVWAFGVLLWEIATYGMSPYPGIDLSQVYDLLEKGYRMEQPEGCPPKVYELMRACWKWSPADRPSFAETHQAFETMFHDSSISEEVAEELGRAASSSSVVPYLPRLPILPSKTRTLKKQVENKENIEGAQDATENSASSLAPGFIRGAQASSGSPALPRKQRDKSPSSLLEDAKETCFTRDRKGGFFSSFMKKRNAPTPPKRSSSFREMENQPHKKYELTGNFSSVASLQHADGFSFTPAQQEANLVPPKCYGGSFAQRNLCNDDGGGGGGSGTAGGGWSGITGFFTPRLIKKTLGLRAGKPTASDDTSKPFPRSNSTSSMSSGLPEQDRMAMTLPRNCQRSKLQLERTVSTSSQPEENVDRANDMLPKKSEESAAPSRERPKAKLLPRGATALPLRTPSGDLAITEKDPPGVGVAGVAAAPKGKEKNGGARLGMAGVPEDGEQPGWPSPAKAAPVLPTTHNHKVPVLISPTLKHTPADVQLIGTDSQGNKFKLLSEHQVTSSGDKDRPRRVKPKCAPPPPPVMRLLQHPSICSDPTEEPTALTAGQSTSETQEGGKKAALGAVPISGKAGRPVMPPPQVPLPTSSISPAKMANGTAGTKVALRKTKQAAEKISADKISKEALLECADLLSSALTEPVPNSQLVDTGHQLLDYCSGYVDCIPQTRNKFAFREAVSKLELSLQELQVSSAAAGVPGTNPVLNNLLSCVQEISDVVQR
UniProt Q92685, sequence (Q92685 whole entry, looked up): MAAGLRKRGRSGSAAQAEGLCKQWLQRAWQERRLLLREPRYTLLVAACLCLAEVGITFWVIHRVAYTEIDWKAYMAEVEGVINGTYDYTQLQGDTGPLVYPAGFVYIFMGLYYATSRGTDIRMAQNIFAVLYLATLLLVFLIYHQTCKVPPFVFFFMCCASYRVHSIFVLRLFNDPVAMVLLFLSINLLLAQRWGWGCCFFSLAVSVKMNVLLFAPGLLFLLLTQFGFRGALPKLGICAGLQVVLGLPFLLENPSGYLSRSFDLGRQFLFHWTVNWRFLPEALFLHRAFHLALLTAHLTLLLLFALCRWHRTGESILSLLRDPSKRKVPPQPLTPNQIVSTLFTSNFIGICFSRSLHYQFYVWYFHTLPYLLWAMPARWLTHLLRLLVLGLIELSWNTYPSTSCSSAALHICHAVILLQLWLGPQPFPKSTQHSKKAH
UniProt Q9UHB7, sequence (Q9UHB7 whole entry, looked up): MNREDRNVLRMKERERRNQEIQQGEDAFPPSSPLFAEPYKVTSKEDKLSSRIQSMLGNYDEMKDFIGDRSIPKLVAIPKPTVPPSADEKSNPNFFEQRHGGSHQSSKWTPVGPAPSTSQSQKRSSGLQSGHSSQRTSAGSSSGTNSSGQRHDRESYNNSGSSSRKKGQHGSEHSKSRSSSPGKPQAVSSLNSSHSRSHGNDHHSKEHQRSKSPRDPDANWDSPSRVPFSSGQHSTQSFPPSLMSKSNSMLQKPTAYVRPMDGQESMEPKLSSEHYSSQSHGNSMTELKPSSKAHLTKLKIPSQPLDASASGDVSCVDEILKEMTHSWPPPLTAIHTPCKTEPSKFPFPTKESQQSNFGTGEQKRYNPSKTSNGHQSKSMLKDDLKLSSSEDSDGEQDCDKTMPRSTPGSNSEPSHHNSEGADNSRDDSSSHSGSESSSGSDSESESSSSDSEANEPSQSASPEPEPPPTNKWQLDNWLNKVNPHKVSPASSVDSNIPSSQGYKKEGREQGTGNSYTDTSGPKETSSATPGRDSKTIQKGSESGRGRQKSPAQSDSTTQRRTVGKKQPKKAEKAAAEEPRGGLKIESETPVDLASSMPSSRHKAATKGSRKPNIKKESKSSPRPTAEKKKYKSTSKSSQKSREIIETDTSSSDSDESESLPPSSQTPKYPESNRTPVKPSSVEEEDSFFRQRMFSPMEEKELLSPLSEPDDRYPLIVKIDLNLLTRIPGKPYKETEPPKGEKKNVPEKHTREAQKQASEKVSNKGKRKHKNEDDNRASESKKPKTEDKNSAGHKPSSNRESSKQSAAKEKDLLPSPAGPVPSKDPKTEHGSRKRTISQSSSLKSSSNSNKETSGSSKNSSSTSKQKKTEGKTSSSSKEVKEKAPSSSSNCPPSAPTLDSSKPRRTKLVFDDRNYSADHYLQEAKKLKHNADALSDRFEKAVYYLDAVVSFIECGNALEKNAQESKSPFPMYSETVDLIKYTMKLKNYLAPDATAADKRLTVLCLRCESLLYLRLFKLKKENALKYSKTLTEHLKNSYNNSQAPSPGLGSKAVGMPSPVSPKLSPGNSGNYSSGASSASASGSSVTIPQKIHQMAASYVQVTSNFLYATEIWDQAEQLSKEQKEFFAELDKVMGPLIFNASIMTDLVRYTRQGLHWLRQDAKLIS
UniProt Q01432, sequence (Q01432 whole entry, looked up): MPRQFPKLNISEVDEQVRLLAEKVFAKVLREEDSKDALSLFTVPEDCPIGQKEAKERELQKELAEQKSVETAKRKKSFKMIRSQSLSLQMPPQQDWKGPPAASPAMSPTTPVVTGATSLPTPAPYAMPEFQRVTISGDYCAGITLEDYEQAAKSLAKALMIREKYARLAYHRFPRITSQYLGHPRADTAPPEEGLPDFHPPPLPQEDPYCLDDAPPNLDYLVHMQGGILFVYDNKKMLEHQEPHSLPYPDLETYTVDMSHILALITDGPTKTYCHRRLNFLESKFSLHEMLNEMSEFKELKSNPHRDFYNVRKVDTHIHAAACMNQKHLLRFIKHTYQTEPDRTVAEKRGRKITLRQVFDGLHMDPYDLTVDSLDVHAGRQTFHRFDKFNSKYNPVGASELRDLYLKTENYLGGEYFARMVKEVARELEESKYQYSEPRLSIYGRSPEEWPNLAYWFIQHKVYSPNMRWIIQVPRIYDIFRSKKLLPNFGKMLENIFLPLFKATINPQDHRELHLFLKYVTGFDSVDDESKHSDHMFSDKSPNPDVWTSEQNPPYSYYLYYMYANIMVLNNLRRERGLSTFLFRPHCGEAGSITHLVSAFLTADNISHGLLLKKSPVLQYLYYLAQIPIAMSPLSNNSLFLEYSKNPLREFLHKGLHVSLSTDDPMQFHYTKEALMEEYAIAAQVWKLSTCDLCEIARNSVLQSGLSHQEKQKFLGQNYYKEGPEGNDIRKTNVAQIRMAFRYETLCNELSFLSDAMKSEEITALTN
UniProt P35611, sequence (P35611 whole entry, looked up): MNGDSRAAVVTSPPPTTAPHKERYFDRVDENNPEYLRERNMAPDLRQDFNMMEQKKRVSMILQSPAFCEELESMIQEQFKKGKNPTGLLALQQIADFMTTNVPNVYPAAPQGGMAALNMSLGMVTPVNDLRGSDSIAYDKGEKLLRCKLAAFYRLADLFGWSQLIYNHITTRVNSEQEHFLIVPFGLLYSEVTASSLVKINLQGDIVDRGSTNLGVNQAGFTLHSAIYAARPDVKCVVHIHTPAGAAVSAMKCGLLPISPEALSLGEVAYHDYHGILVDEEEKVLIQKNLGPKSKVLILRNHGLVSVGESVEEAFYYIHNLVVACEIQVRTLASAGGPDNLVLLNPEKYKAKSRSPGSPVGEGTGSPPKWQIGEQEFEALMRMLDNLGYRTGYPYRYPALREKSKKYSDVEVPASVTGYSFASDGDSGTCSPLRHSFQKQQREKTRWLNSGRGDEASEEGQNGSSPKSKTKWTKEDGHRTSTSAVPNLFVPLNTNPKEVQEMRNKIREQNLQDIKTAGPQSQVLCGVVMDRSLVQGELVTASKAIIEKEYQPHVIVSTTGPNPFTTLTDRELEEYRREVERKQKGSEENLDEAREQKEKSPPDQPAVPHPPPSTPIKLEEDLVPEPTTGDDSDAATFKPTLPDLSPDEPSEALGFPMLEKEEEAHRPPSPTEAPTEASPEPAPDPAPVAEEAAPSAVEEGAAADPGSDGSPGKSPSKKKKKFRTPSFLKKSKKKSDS
UniProt P00568, sequence (P00568 whole entry, looked up): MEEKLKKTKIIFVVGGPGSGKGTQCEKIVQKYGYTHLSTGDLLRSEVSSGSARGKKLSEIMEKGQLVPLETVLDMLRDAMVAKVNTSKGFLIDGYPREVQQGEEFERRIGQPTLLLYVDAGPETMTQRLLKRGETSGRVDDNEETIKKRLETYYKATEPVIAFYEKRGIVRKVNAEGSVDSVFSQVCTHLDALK

Target	log2 fold change [1]	log2 fold change [2]	log2 fold change [3]	log2 fold change [4]	log2 fold change [5]
AGTPBP1 (UniProt Q9UPW5)	0.131	-0.13	0.051	-0.042	0.03
AARS2 (UniProt Q5JTZ9)	0.014	-0.076	0.026	0.041	0.045
AGO4 (UniProt Q9HCK5)	0.014	0.022	0.001	-0.011	-0.07
ANAPC7 (UniProt Q9UJX3)	-0.008	-0.003	-0.002	0.023	0.048
AHCYL1 (UniProt O43865)	-0.011	-0.003	-0.011	0.034	0.006
ANXA1 (UniProt P04083)	-0.011	0.005	-0.01	-0.019	-0.005
AK4 (UniProt P27144)	0.025	-0.038	0.059	0.024	0.026
ALG3 (UniProt Q92685)	0.002	-0.006	0.048	-0.035	-0.127
AK1 (UniProt P00568)	-0.032	0.024	-0.009	0.012	0.2
ADD1 isoform 3 (UniProt P35611)	0.03	0.016	-0.01	-0.021	0.015
ACSL4 (UniProt O60488)	-0.058	0.046	0.032	-0.106	0.038
ARHGEF2 (UniProt Q92974)	0.023	-0.007	0.034	0.008	0.05
ARHGAP21 (UniProt Q5T5U3)	0.031	0.117	0.031	0.008	0.124
ARFGAP1 (UniProt Q8N6T3)	0.037	-0.091	0.149	-0.081	-0.127
ASCC2 (UniProt Q9H1I8)	0.181	0.063	-0.027	-0.019	0.076
ABCD3 (UniProt P28288)	0.178	-0.094	0.016	0.013	0.01
ALG13 (UniProt Q9NP73)	-0.015	-0.018	0.09	0.037	-0.087
ACTG1 (UniProt I3L4N8)	-0.042	-0.082	-0.098	-0.245	0.218
ACTBL2 (UniProt Q562R1)	0.138	-0.194	-0.016	0.106	0.365
ACACA isoform 4 (UniProt Q13085)	0.001	0.027	0.019	0.027	0.085
AMPD3 isoform 4 (UniProt Q01432)	0.02	-0.021	-0.012	0.018	0.093
ALG8 (UniProt Q9BVK2)	0.034	0.001	0.059	-0.013	-0.008
ABCF3 (UniProt Q9NUQ8)	0.002	-0.016	0.031	0.013	0.06
ARL13B (UniProt Q3SXY8)	0.087	0.03	0.012	0.019	0.145
ACOX1 isoform 2 (UniProt Q15067)	0.035	-0.002	-0.026	-0.018	-0.037
ASPH (UniProt Q12797)	0.006	0.028	0	-0.045	0.026
AKAP8L (UniProt Q9ULX6)	0.011	-0.005	-0.001	0.018	-0.02

Target	log2 fold change [1]	log2 fold change [2]	log2 fold change [3]	log2 fold change [4]	log2 fold change [5]
ALDH18A1 (UniProt P54886)	-0.018	-0.032	0.019	-0.005	0.034
ABCC5 (UniProt O15440)	0.087	-0.052	-0.108	-0.099	0.115
ADD1 isoform 4 (UniProt P35611)	0.22	0.088	0.12	-0.099	-0.571
ABHD16A (UniProt O95870)	-0.011	0.008	0.07	0.059	0.028
ASNS (UniProt P08243)	0.006	0.021	0.027	0.057	0.033
ABL1 isoform 2 (UniProt P00519)	-0.042	-0.065	0.067	-0.017	0.102
AFF4 (UniProt Q9UHB7)	-0.362 (active)	-0.269	-0.081	-0.026	-0.052
ALDH1L2 (UniProt Q3SY69)	0.015	0.041	0.052	-0.009	-0.023
ABHD17A isoform 2 (UniProt Q96GS6)	-0.053	-0.02	0.011	-0.025	-0.069
ARL15 (UniProt Q9NXU5)	0.02	-0.005	0.018	-0.009	0.269
AP3D1 isoform 5 (UniProt O14617)	0.042	-0.027	0.003	0.025	-0.028
AKT1 (UniProt P31749)	0.011	-0.028	-0.028	-0.009	0.013
ABI1 isoform 9 (UniProt Q8IZP0)	-0.013	-0.008	-0.006	-0.004	-0.117
ADK (UniProt P55263)	0.059	-0.035	0.051	-0.036	-0.133
ANP32A (UniProt P39687)	0.007	0.02	0	0.07	-0.033
ABHD12 isoform 2 (UniProt Q8N2K0)	0.008	0.042	0.003	0.031	0.042
AK2 (UniProt P54819)	0.046	-0.013	0.01	0.051	-0.015
ARMCX3 (UniProt Q9UH62)	0.015	0.009	0.029	-0.074	0.053
ABCF2 isoform 2 (UniProt Q9UG63)	-0.022	-0.011	0.04	-0.019	0.055
ANP32E (UniProt Q9BTT0)	0.043	-0.005	-0.053	-0.038	0.026
AKR1C3 (UniProt P42330)	0.031	0.05	0.022	-0.04	0.031
ABL2 (UniProt P42684)	-0.026	0.016	0	-0.14	-0.105
ARGLU1 (UniProt Q9NWB6)	0.049	0.009	0.036	-0.026	0.074
ARHGAP6 (UniProt O43182)	-0.026	-0.023	-0.012	0.018	0.02
ADRM1 (UniProt Q16186)	-0.005	0.007	-0.001	-0.026	0.016
AKAP11 (UniProt Q9UKA4)	0.025	-0.008	0.059	-0.041	-0.012
